This is an account of results in PubChem BioAssay (Tox21).

A short description of assay [1]: qHTS assay to identify small molecule agonists of the vitamin D receptor (VDR) signaling pathway - cell viability counter screen (AID 743224). Further: series mostly up to about 63 µM; nearly all actives have a fitted effect of over 50% in size. In short, it runs like this: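 Counter screen for cytotoxicity: VDR-bla cells at 2,000 cells/well, 16 h compound exposure, then CellTiter-Glo luminescence after the beta-lactamase measurement.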
(In general: In qHTS, concentration-response curves come from the screen itself.)

A short description of assay [2]: qHTS assay to identify small molecule antagonists of the vitamin D receptor (VDR) signaling pathway - cell viability counter screen (AID 743225). Further: nearly all actives have a fitted effect of over 50% in size. The essentials:
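HEK293T VDR-bla; cpd + 1a,25-(OH)2D3 3 nM final, 16 h 37C/5% CO2; B/G FRET substrate 2 h RT; then CellTiter-Glo 30 min RT, luminescence.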

The nature of assay [3]: qHTS assay to identify small molecule agonists of the endoplasmic reticulum stress response signaling pathway (AID 1159516; active means well fitted activation curve with a large enough effect in the signal ratio in the repeat runs, not every such curve was filed as active; the % refers to the signal ratio). In short, it runs like this:
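For this screen, HeLa cells stably carrying beta-lactamase under the ER stress response element received test compounds, positive controls or DMSO for 5 hr at 37 C; B/G FRET substrate was then added and dual-wavelength emission recorded.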

Assay [4] is described as follows: qHTS assay to identify small molecule agonists of the endoplasmic reticulum stress response signaling pathway - cell viability counter screen (AID 1159517; calls by dose curve; further: series mostly up to about 61 µM; nearly all actives have a fitted effect of over 50% in size). The essentials: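 Steps: seed 1,500 ESRE-bla HeLa cells per well; incubate overnight at 37 C, 5% CO2; add compounds in DMSO for 5 hr; run FRET substrate 2 hr RT; add CellTiter-Glo, wait 30 min, read luminescence.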

For assay [5], the target named is Nuclear receptor ROR-gamma (Homo sapiens) (UniProt P51449). Nature of the assay: qHTS assay to identify small molecule antagonists of the retinoid-related orphan receptor gamma (ROR-gamma) signaling pathway (AID 1159521; further: nearly all actives have a fitted effect of over 50% in size; further: potency means the concentration at half of the fitted maximal effect). The essentials: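 Cells were plated, rested 4 h at 37 C, exposed to compounds for 2 h, then given 1 uM final doxycycline hyclate to induce RORγ expression. After 16 h, ONE-Glo luminescence from the ROR response element reporter was measured.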

Assay [6] is described as follows: qHTS assay to identify small molecule agonists of the AP-1 signaling pathway - cell viability counter screen (AID 1159525; calls by dose curve; further: nearly all actives have a fitted effect of over 55% in size; further: potency means the concentration at half of the fitted maximal effect). In short, it runs like this:
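Same-well cytotoxicity counter screen of the Tox21 10K library in ME-180 cells. The readout is ATP-dependent luminescence after 5 h compound treatment. Data are normalised to DMSO and tetra n-octyl ammonium bromide controls.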

Assay [7] is described as follows: qHTS assay to identify small molecule agonists of the AP-1 signaling pathway (AID 1159526; calls by dose curve).
Assay [8] concerns the target Retinoic acid receptor RXR-alpha (Homo sapiens) (UniProt P19793). The experiment in a line: qHTS assay to identify small molecule agonists of the RXR signaling pathway (AID 1159527; calls by dose curve; further: nearly all actives have a fitted effect of over 35% in size). In short, it runs like this: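 Cells plated at 2,000/well, rested 5 hr at 37 C, pin-dosed with DMSO compound solutions, incubated 16 hr, then loaded with B/G FRET substrate for 2 hr at RT before dual-emission fluorescence reading.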

Assay [9] is described as follows: qHTS assay to identify small molecule antagonists of the retinoid-related orphan receptor gamma (ROR-gamma) signaling pathway - cell viability counter screen (AID 1159520). Further: nearly all actives have a fitted effect of over 50% in size. The essentials: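 Tet-on ROR gamma CHO cells were given compounds for 2 hr, then doxycycline hyclate at 1 uM final, and incubated 16 hr at 37 C. Viability was measured as ATP content by CellTiter-Glo luminescence.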

Results filed as inconclusive are left out. Calls of active or inactive are those of the source. Unless noted, the call rests on the fitted dose curve; in most records, active means well fitted curve in the direction sought with a large enough effect in the repeat runs; inconclusive means weak or mixed curves; inactive means no such curve, though single readings can be large; an effect the other way counts as inactive or inconclusive.

Sequence of Retinoic acid receptor RXR-alpha (Homo sapiens) (P19793 whole entry, looked up): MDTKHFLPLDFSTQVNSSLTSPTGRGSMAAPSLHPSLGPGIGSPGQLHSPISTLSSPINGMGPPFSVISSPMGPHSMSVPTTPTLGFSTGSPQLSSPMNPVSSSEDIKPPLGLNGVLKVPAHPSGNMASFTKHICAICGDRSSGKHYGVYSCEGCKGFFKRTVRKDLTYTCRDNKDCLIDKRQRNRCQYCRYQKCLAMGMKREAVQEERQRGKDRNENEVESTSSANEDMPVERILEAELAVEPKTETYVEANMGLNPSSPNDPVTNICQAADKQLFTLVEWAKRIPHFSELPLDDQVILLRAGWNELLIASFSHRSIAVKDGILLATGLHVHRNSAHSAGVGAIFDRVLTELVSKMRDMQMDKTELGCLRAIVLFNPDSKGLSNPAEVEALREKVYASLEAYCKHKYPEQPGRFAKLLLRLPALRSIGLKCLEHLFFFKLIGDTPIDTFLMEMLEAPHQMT

Turning to `CCOc1ccc(N)c([N+](=O)[O-])c1`, the Potency entry in assay [1], in assay [2], in [3], in assay [4], in assay [5] and in assay [6] was “inactive” throughout. For the same compound, the Potency entry in assay [7] and in [8] was “inactive” in each case.

`CC(C)(CO)[N+](=O)[O-]`: the Potency entry in assay [1], in assay [2], in assay [3], in [9], in assay [6] and in assay [7] was “inactive” each time. For the same compound, the Potency entry in [8] was “inactive”.

In the case of `COc1cc2nc(N(C)CCCNC(=O)C3CCCO3)nc(N)c2cc1OC` (stereo unspecified), the Potency entry in assay [1], in assay [2], in [3], in assay [4], in assay [9] and in [6] was “inactive” in each case. Besides, the Potency result in assay [7] and in assay [8] was “inactive” each time.

For the compound `CC(C)Cc1ccc(C(C)C(=O)OCc2ccccn2)cc1` (stereo unspecified), the Potency entry in assay [1], in assay [2], in [3], in [4], in [9] and in assay [7] was “inactive” in each case. In addition, the Potency in assay [6] is 0.239 µM (active).

As to `CN(C)c1ccc(C(c2ccccc2)c2ccc(N(C)C)cc2)cc1`, the Potency result in assay [1], in [2] and in assay [7] was “inactive” each time. The Potency in assay [5] is 27.3 µM (active).

Consider `Cc1cc(N)c2cc(NC(=O)Nc3ccc4nc(C)cc(N)c4c3)ccc2n1`, for which the Potency entry in [3] and in assay [9] was “inactive” in each case.
